Test results: PubChem BioAssay (NCATS)
Where “and” joins values, the source holds several entries; their conditions need not be identical. Equal values may be shown once. Inconclusive results are not listed. Entries that show only a call come without a potency. Unmarked numbers belong to inactive results. Calls of active or inactive are those of the source. Unless noted, calls come from the whole dose curve; as a rule, active = well fitted curve in the direction sought with a large enough effect; inconclusive = small, poorly fitted or top-dose-only effect, or another doubt; inactive = no such curve, though single readings can be large; an effect the other way counts as inactive or inconclusive.

Key:
[1] = target: Cellular tumor antigen p53 (Homo sapiens) (UniProt P04637); assay: Primary qHTS for small molecule compounds that upregulate eGFP-tagged delta133p53alpha (in N-terminal) cells. (AID 2060322); conditions: NCI-H358 eGFP-delta133p53alpha fluorescence, 24 h; activation: active compounds read high;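 note: cells pre-induced with doxycycline then dosed without doxycycline; nearly all actives have a fitted effect of over 75% in size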
Summary of the method: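 NCI-H358 cells pre-induced 24 h with 10 ng/ml doxycycline for eGFP-delta133p53alpha, plated dox-free and exposed 24 h at 37C to titrated compounds. Fixed, Hoechst-stained; gated GFP peak intensity by laser scanning cytometry, normalized to DMSO (0%) and 57.5 uM 5-azacytidine (100%).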

[2] = target: Cellular tumor antigen p53 (Homo sapiens) (UniProt P04637); assay: Primary qHTS for small molecule compounds that upregulate eGFP-tagged delta133p53alpha (in C-terminal) cells. (AID 2060324); conditions: NCI-H358 delta133p53alpha-eGFP (C-terminal tag), GFP fluorescence imaging, 24 h; series mostly up to 57.5 µM; note: potency is the fitted concentration of half-maximal effect
Summary of the method: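 Concentration-response screen: compounds titrated onto pre-induced NCI-H358 D133p53a-eGFP cells, incubated one day, fixed with 3.5% PFA. Per-cell GFP peak intensity was gated, then normalized against intraplate controls.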

[3] = target: Aldehyde dehydrogenase, mitochondrial (Homo sapiens) (UniProt P05091); assay: qHTS for Inhibitors of the Aldehyde Dehydrogenase Family (ALDH2) Validation screens (AID 2061302; active = well fitted inhibition curve with a large enough effect; title and protocol of this record describe different tests); conditions: ALDH inhibition qHTS; series mostly up to 42.6 µM
[4] = target: Retinaldehyde dehydrogenase 3 (Homo sapiens) (UniProt P47895); assay: qHTS for Inhibitors of the Aldehyde Dehydrogenase Family (ALDH1A3) Validation screen (AID 2061312); conditions: ALDH1A3 enzyme inhibition qHTS validation, fluorescence; series mostly up to 84.7 µM; note: nearly all actives have a fitted effect of over 45% in size

Sequence of Cellular tumor antigen p53 (Homo sapiens) (P04637 whole entry, looked up): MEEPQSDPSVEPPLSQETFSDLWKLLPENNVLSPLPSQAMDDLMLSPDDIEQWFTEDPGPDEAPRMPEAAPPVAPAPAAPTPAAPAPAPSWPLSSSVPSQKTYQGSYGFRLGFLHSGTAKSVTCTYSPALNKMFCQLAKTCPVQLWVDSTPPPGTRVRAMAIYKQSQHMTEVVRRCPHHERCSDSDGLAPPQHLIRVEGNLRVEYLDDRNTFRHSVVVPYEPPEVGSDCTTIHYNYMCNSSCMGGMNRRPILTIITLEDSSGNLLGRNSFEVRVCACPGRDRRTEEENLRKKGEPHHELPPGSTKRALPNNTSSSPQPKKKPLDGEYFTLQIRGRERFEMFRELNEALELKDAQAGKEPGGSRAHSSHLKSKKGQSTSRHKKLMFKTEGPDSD

Structure (SMILES) | activation [1] | Potency [2] | Potency [3] | Potency [4]
NCCNS(=O)(=O)c1cccc2c(Cl)cccc12 | -38% | inactive | inactive | inactive
COc1cccc(C(=O)NCCN2CCN(c3ccc(Cl)cc3)CC2)c1 | -34.4% | inactive | inactive | inactive
COc1ccc(C(=O)NCc2cccnc2)cc1C(=O)NCc1cccnc1 | -12.6% | inactive | inactive | inactive
Nc1cc(=O)[nH]c(N)n1 | -34.3% and -22.6% | inactive | inactive | inactive
CC(C)(CO)Cc1cc(C(C)(C)C)c(O)c(C(C)(C)C)c1 | -20% | inactive | inactive | inactive
COc1cc(C(O)C(=O)O)ccc1O (stereo not given) | -11.9% | inactive | inactive | inactive
O=C(O)CCCC[C@@H]1CCSS1 | -13.5% | inactive | inactive | inactive
O=C(O)[C@H]1NCCC[C@H]1C(=O)O | -3.88% | inactive | inactive | inactive
N[C@H](C(=O)O)[C@H](Cc1ccccc1)C(=O)O | 1.24% | inactive | inactive | inactive
O=c1[nH]c(=O)n([C@H]2C[C@H](O)[C@@H](CO)O2)cc1Br | -16.4% and -22.3% | inactive | inactive | inactive
COc1ccc(/C=C2\COc3ccc(C)cc3C2=O)cc1O | -71.5% | 13.5 µM (active) | inactive | inactive
C/C(=C\c1ccc(C(=O)O)cc1)c1ccc2c(c1)C(C)(C)CCC2(C)C | -14.6% | inactive | inactive | inactive
CCCOC(=O)c1c(-c2ccccc2)nc(CC)c(C(=O)SCC)c1CCC | -30.9% | inactive | inactive | inactive
c1ccc2nc(C3=NCCN3)ccc2c1 | 5.83% | inactive | inactive | inactive
CC(=O)SCC[N+](C)(C)C | -8.68% | inactive | inactive | inactive
CCCN(CC1CC1)c1nc(C)nc(Nc2c(Cl)cc(Cl)cc2Cl)c1Cl | -22.7% | inactive | inactive | inactive
CO[C@@]1(NC(=O)CSCC#N)C(=O)N2C(C(=O)O)=C(CSc3nnnn3C)CS[C@@H]21 | 11.9% and 5.62% | inactive | inactive | inactive
O=C(O)c1cc2cc(Cc3cccnc3)ccc2o1 | 19.6% | inactive | inactive | inactive
COc1ccccc1N1CCN(CCCCNC(=O)c2ccc3ccccc3c2)CC1 | -23% | inactive | inactive | inactive
CCN(CC)CCOC(=O)c1ccc(N)cc1 | -14.2% and -16.3% | inactive | inactive | inactive
CN1CCN2c3ccccc3Cc3ccccc3C2C1 (stereo not given) | -35.4% | inactive | inactive | inactive
CC(=O)OC(C)C[N+](C)(C)C (stereo not given) | 10.7% and 1.73% | inactive | inactive | inactive
CCn1c(=O)[nH]c2cc(Cl)c(Cl)cc21 | -55.4% | inactive | inactive | inactive
CC(C)(C)NCC(O)c1cc(O)cc(O)c1 (stereo not given) | 2.51% and 8.65% | inactive | inactive | inactive
O=C(O)C1=CCNCC1 | -0.576% | inactive | inactive | inactive
